Experimental data: the supplement of paper PMC11732987, “Enantioselective OTUD7B fragment discovery through chemoproteomics screening and high-throughput optimisation” (Communications Chemistry, 2025)

Columns and labels:
Experiment in all cases: log2 ratio of Biotin-Ahx-Ub-VS probe labelling (fragment/DMSO); higher = less target engagement (more negative = stronger competition), active = hit call of the paper (q ≤ 0.05, log2 ratio ≤ -1)
Conditions in all cases: compound concentration: 200 uM; treatment time: 3 h
USP34 = USP34 (UniProt Q70CQ2)
USP34, sequence (Q70CQ2 whole entry, the tested form may be a part): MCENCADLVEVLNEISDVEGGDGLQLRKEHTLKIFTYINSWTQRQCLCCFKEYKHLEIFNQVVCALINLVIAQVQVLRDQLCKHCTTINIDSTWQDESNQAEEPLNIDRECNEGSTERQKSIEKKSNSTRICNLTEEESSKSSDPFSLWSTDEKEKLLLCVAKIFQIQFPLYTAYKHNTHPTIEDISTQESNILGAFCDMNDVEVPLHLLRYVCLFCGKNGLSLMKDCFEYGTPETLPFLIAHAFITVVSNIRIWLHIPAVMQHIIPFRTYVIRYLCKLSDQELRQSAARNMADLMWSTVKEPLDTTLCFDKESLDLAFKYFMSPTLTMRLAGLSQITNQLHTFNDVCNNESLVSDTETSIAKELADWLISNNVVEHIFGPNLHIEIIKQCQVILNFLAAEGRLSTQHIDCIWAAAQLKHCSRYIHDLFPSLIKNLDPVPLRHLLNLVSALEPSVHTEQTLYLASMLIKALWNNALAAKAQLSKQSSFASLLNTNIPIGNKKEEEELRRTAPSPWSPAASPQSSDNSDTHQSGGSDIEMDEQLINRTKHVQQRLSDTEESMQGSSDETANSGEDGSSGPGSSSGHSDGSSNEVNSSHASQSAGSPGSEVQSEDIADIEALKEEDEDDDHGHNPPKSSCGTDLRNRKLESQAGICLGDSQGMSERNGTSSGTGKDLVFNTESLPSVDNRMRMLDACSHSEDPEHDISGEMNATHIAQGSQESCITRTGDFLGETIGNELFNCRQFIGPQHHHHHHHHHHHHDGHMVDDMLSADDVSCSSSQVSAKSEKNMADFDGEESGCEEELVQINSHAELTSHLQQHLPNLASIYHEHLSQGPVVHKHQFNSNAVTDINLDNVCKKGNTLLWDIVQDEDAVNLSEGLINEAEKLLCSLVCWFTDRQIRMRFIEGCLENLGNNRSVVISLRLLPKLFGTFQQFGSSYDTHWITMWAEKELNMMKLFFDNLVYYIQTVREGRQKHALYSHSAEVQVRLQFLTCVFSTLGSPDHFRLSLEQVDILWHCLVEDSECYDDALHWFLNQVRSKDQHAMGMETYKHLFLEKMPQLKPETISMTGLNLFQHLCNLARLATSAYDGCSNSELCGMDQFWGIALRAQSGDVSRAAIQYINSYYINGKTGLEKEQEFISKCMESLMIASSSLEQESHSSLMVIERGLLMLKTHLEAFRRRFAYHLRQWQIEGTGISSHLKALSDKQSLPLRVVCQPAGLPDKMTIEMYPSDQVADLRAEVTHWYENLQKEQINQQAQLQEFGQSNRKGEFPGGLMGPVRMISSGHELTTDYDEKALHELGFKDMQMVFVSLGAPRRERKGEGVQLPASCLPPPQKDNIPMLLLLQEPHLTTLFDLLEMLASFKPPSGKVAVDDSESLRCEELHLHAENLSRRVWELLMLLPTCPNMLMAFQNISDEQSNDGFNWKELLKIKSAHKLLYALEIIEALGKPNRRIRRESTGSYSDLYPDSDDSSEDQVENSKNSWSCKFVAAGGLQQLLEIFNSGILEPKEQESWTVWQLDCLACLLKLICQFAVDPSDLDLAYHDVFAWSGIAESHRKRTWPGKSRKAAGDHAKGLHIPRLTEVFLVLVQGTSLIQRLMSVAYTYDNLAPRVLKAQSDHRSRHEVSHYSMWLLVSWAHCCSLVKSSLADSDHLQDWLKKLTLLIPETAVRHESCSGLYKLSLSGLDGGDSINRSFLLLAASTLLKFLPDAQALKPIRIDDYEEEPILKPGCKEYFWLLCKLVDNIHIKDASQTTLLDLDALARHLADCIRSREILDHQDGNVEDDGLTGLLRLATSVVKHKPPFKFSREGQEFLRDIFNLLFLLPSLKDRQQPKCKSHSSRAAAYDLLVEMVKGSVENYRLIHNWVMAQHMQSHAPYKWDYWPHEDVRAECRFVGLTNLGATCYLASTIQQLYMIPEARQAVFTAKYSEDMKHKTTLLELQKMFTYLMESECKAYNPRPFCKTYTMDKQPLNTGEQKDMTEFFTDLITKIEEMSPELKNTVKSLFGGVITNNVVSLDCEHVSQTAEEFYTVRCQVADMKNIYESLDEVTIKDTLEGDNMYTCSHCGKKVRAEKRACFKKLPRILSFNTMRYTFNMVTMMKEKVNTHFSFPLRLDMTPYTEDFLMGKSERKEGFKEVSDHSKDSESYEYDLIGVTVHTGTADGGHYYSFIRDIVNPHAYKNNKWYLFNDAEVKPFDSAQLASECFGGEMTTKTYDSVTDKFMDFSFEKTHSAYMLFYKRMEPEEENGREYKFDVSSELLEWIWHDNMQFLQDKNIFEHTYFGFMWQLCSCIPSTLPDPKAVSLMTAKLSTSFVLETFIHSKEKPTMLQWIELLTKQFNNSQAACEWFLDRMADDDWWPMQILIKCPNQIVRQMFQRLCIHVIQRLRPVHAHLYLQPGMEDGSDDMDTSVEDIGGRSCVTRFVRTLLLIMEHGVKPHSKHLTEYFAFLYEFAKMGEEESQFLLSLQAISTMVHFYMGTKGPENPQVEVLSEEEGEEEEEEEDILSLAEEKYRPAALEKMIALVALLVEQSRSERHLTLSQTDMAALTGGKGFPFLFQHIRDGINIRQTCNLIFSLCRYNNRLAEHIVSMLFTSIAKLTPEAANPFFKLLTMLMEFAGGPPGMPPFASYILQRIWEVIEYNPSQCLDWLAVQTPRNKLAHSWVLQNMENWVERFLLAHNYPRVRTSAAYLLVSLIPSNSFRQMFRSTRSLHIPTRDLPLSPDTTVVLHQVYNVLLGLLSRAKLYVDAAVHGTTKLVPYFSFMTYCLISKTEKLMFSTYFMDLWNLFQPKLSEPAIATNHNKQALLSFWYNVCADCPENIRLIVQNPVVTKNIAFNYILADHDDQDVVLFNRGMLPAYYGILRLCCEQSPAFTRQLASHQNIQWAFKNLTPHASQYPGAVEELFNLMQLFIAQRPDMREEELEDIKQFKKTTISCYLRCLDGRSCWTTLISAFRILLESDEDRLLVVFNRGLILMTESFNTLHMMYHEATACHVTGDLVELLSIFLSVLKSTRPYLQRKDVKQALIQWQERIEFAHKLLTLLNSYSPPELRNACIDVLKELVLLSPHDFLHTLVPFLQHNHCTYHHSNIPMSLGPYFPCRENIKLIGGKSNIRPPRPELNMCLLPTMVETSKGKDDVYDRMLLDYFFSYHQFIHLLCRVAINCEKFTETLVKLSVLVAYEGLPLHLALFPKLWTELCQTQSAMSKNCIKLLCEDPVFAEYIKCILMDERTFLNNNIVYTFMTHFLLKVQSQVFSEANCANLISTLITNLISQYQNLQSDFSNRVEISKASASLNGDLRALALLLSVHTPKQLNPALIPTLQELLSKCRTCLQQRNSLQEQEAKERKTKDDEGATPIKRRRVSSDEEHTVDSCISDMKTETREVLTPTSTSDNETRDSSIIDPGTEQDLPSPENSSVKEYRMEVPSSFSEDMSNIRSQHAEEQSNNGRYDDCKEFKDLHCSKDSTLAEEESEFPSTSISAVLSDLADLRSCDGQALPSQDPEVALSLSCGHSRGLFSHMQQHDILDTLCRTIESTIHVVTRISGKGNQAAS
Outline: (§1)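 Labelling with Biotin-Ahx-Ub-VS (0.5 µM final, 1 h) followed a 3 h triplicate treatment of HEK293T lysate (495 µg per sample, Tris/CHAPS/IGEPAL buffer with protease inhibitors) with fragment at 200 µM or vehicle. Labelled DUBs were NeutrAvidin-enriched, digested with LysC and trypsin, and run by diaPASEF LC-MS/MS. The values, average log2 fragment/vehicle ratios by unpaired t-test, come from global-median-normalised Spectronaut label-free quantities. Proteins with ≥2 unique peptides were used.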

USP36 = molecular target: T1, USP36 (UniProt Q9P275)
T1 sequence (whole entry): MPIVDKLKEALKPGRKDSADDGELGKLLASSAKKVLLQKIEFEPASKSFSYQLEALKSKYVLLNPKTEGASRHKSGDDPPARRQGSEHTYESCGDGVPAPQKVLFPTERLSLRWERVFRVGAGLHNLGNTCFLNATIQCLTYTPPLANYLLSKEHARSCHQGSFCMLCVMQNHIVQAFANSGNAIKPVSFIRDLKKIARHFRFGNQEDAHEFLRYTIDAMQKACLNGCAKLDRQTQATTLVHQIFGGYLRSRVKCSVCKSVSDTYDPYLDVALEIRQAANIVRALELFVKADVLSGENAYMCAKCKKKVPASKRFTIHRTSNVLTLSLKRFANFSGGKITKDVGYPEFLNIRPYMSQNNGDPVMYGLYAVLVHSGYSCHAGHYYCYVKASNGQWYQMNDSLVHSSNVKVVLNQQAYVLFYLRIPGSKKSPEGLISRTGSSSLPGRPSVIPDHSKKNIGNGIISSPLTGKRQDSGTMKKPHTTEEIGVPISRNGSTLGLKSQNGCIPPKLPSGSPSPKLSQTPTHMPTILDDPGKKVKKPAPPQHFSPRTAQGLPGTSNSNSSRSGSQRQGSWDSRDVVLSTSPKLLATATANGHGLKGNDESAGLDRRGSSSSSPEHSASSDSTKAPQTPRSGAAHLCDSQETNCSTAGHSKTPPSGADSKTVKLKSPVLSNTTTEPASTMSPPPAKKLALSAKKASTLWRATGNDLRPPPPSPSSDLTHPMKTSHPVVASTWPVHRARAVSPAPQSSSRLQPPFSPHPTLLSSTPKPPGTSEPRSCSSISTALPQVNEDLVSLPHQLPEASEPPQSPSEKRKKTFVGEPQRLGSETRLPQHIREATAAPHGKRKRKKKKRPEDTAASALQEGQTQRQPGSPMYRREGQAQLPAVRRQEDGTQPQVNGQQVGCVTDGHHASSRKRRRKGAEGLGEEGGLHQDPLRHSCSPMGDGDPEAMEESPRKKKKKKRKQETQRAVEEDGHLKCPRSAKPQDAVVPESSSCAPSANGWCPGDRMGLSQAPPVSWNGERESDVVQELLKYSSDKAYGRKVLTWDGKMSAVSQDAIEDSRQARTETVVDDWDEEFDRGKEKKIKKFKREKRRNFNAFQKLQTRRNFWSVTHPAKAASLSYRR
Outline: as §1

USP38 = molecular target: T2, USP38 (UniProt Q8NB14)
T2 sequence (whole entry): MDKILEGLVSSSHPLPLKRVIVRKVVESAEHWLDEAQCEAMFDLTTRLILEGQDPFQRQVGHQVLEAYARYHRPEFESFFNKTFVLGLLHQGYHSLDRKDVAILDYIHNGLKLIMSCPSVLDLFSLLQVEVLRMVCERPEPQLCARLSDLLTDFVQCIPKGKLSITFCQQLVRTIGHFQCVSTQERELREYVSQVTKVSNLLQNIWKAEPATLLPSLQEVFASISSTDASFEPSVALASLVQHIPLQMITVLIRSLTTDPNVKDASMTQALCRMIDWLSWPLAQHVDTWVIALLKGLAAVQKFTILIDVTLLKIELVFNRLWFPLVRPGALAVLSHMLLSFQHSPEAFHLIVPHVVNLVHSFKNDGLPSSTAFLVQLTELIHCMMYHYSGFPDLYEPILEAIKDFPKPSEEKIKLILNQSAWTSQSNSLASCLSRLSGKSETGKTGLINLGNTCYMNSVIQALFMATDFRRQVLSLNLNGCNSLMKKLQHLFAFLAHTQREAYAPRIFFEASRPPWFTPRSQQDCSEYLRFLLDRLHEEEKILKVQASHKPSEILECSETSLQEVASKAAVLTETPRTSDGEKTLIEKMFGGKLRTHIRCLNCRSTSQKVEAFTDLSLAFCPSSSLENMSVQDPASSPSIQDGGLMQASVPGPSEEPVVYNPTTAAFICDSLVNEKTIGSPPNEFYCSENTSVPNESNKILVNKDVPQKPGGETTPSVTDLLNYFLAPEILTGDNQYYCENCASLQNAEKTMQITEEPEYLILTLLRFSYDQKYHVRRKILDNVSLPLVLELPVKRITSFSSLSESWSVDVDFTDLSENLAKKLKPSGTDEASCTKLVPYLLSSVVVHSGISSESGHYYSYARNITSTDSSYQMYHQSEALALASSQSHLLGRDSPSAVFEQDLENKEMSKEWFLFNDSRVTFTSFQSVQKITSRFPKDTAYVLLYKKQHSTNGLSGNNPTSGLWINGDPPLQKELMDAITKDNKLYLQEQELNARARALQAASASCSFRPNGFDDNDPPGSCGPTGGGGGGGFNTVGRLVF
Outline: as §1

USP39 = molecular target: T3, USP39 (UniProt Q53GS9)
T3 sequence (whole entry): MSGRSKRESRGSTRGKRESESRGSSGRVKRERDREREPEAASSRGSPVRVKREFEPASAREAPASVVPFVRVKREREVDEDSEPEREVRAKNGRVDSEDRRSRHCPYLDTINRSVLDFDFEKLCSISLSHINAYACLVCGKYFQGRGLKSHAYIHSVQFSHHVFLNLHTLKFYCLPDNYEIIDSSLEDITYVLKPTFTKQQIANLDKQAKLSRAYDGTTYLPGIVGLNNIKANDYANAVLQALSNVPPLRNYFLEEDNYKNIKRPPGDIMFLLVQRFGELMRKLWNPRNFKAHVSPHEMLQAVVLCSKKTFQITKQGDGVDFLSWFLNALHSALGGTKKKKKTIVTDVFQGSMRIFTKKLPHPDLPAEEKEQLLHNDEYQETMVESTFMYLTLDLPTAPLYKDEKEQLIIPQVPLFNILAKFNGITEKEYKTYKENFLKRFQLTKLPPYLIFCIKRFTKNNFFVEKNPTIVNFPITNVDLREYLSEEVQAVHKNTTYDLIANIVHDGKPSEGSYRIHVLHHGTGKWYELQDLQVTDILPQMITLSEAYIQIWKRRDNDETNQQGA
Outline: as §1

USP4 = molecular target: T4, USP4 (UniProt Q13107)
T4 sequence (whole entry): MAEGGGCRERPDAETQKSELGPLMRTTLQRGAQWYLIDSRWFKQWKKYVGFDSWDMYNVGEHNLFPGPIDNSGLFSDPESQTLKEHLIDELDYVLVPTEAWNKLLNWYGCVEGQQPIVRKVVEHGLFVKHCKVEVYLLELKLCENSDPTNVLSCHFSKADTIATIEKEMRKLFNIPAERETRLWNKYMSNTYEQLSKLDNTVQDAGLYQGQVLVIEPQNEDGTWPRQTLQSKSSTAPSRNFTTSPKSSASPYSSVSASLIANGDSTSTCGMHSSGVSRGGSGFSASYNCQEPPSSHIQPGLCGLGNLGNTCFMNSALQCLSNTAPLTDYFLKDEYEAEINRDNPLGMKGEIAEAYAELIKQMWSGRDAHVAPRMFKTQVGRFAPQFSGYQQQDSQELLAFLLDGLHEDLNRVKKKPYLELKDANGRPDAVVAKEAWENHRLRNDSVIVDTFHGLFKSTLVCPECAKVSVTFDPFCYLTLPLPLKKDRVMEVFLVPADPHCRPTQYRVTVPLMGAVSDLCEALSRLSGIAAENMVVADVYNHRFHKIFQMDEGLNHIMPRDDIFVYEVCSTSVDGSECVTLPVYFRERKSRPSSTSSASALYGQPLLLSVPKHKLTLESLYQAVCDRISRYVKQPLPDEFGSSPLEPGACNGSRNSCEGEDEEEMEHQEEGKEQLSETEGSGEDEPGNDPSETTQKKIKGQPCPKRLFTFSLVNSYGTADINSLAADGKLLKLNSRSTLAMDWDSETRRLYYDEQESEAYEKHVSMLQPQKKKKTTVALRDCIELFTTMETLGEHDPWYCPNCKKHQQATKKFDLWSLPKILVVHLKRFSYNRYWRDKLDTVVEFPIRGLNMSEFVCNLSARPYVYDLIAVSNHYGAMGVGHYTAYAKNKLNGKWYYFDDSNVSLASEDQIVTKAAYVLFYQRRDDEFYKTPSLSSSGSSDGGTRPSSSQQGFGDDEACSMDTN
Outline: as §1

Measured: log2 ratio of Biotin-Ahx-Ub-VS probe labelling

O=C(CCl)NCC(=O)N1CCCC1
inactive: USP34 0.0366 | USP36 -0.0373 | USP38 0.115 | USP39 0.319 | USP4 -0.0182
